A short description of this assay: chemical genetic growth profiling, strain panel (AID 1159580).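 Note: tested at 20 µM; growth read once vehicle control cultures reached saturation at 30 °C; 1 = growth at the plate median or of vehicle wells; lower values mean less growth of the strain.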 The note with it: growth OD.
Where [1] appears, read: S. cerevisiae deletion strains, locus YAL013W, strain DEP1, stronger effect = lower value.
Where [2] appears, read: S. cerevisiae deletion strains, locus YBR229C, strain ROT2, stronger effect = lower value.
The mark [3] stands for this setting: S. cerevisiae deletion strains, locus YDL101C, strain DUN1, stronger effect = lower value.
[4] abbreviates: S. cerevisiae deletion strains, locus YDL134C, strain PPH21, stronger effect = lower value.
Setting [5] is: S. cerevisiae deletion strains, locus YDR150W, strain NUM1, stronger effect = lower value.
[6] abbreviates: S. cerevisiae deletion strains, locus YEL061C, strain CIN8, stronger effect = lower value.
The mark [7] stands for this setting: S. cerevisiae deletion strains, locus YGR078C, strain PAC10, stronger effect = lower value.
[8] abbreviates: S. cerevisiae deletion strains, locus YHR030C, strain SLT2, stronger effect = lower value.
[9] abbreviates: S. cerevisiae deletion strains, locus YHR087W, strain rtc3, stronger effect = lower value.
[10] abbreviates: S. cerevisiae deletion strains, locus YJR043C, strain POL32, stronger effect = lower value.
Setting [11] is: S. cerevisiae deletion strains, locus YJR075W, strain HOC1, stronger effect = lower value.
Where [12] appears, read: S. cerevisiae deletion strains, locus YKL190W, strain CNB1, stronger effect = lower value.
The mark [13] stands for this setting: S. cerevisiae deletion strains, locus YLR039C, strain RIC1, stronger effect = lower value.
Setting [14] is: S. cerevisiae deletion strains, locus YLR058C, strain SHM2 (second series), stronger effect = lower value.
[15] abbreviates: S. cerevisiae deletion strains, locus YLR085C, strain ARP6, stronger effect = lower value.
Where [16] appears, read: S. cerevisiae deletion strains, locus YLR262C, strain YPT6, stronger effect = lower value.
Setting [17] is: S. cerevisiae deletion strains, locus YML094W, strain GIM5, stronger effect = lower value.
The mark [18] stands for this setting: S. cerevisiae deletion strains, locus YMR219W, strain ESC1, stronger effect = lower value.
Setting [19] is: S. cerevisiae deletion strains, locus YMR263W, strain SAP30, stronger effect = lower value.
Where [20] appears, read: S. cerevisiae deletion strains, locus YNL153C, strain GIM3, stronger effect = lower value.
Setting [21] is: S. cerevisiae deletion strains, locus YNL298W, strain CLA4 (second series), stronger effect = lower value.
Where [22] appears, read: S. cerevisiae deletion strains, locus YNL322C, strain KRE1, stronger effect = lower value.
Where [23] appears, read: S. cerevisiae deletion strains, locus YNR030W, strain Alg12, stronger effect = lower value.
[24] abbreviates: S. cerevisiae deletion strains, locus YPL055C, strain LGE1, stronger effect = lower value.
The mark [25] stands for this setting: S. cerevisiae deletion strains, locus YPL241C, strain CIN2, stronger effect = lower value.
Where [26] appears, read: S. cerevisiae deletion strains, locus YPR135W, strain CTF4, stronger effect = lower value.
Where [27] appears, read: S. cerevisiae strains, strain wild type, stronger effect = lower value.

Hit rate of the full screen: of about 5,500 compounds, about 2,000 (36%) were called active. Another 18% or so got no clear call; they are omitted. The list shows a part of the results. Values without a mark were called inactive. Cut-off read from the data, not from the text of the source: active = normalized growth mostly below about 0.91 (no sharp cut-off); inconclusive = no clear call, values can overlap the other calls; inactive = mostly above about 0.92.

In the case of `O=C(O)CSC1CCS(=O)(=O)C1` (stereo not given), the normalized growth by setting is: under setting [1], 1.02; under setting [2], 0.998; (S. cerevisiae deletion strains, locus YCL061C, strain MRC1, stronger effect = lower value) 1.02; under setting [3], 1.02; under setting [4], 1.02; under setting [5], 0.956. The normalized growth reads like this: under setting [6], 1.04; under setting [7], 1.01; under setting [8], 1.05; under setting [9], 1.01; under setting [10], 1; under setting [11], 1.06. Moreover, the normalized growth runs as follows: under setting [12], 1.01; under setting [13], 1.06; under setting [14], 1.01; under setting [15], 1; under setting [16], 1.06; under setting [17], 1.03. In addition, the normalized growth under setting [18] is 1; the normalized growth under setting [19] is 1; the normalized growth under setting [20] was 0.997; the normalized growth under setting [21] is 1.01; the normalized growth under setting [22] is 1.03; the normalized growth under setting [23] was 1. Besides, the normalized growth runs as follows: under setting [24], 0.906; under setting [25], 1.01; under setting [26], 1.02; under setting [27], 1.01.
`NC(=S)CSc1ccccc1`: the normalized growth runs as follows: under setting [1], 0.937; under setting [2], 0.969; under setting [3], 1.01; under setting [5], 0.921; under setting [6], 0.87 (active); under setting [7], 0.99. The normalized growth (S. cerevisiae deletion strains, locus YGR229C, strain SMI1, stronger effect = lower value) was 0.991; the normalized growth under setting [8] was 0.62 (active); the normalized growth under setting [9] is 1.03; the normalized growth (S. cerevisiae deletion strains, locus YJL187C, strain SWE1, stronger effect = lower value) was 0.969; the normalized growth under setting [10] is 0.924; the normalized growth under setting [11] was 1.04. The normalized growth under setting [12] was 0.864 (active); the normalized growth under setting [13] was 0.883; the normalized growth under setting [14] is 1; the normalized growth under setting [15] is 0.591 (active); the normalized growth under setting [16] was 0.919; the normalized growth under setting [17] is 0.892. Further, the normalized growth under setting [18] was 0.999; the normalized growth under setting [20] is 0.981; the normalized growth under setting [21] was 0.711 (active); the normalized growth under setting [22] is 1.04; the normalized growth under setting [23] was 0.681 (active); the normalized growth (S. cerevisiae deletion strains, locus YOL006C, strain TOP1, stronger effect = lower value) was 0.31 (active). The normalized growth was 0.855 under setting [24], 0.832 (active) under setting [25], 0.679 under setting [26] and 0.888 (active) under setting [27].
For `N=C(N)c1ccccc1`, the normalized growth under setting [1] was 1.01; the normalized growth (S. cerevisiae deletion strains, locus YAL040C, strain CLN3, stronger effect = lower value) was 0.991; the normalized growth (S. cerevisiae deletion strains, locus YCL061C, strain MRC1 (second series), stronger effect = lower value) is 1.01; the normalized growth under setting [5] was 1; the normalized growth (S. cerevisiae deletion strains, locus YDR363W, strain ESC2, stronger effect = lower value) was 1.01; the normalized growth (S. cerevisiae deletion strains, locus YER002W, strain NOP16, stronger effect = lower value) is 1.02. Moreover, the normalized growth reads like this: under setting [20], 1.07; (S. cerevisiae deletion strains, locus YNL175C, strain NOP13, stronger effect = lower value) 0.999; (S. cerevisiae deletion strains, locus YNL197C, strain WHI3, stronger effect = lower value) 1.03; (S. cerevisiae deletion strains, locus YNL224C, strain SQS1, stronger effect = lower value) 1.01; under setting [22], 1.02; (S. cerevisiae deletion strains, locus YOR083W, strain WHI5 (second series), stronger effect = lower value) 1.06.
On to `Cn1c(CSc2ccccc2)n[nH]c1=S`, for which the normalized growth under setting [1] is 0.997; the normalized growth under setting [2] is 0.99; the normalized growth under setting [3] is 0.994; the normalized growth under setting [4] is 1.01; the normalized growth under setting [5] was 0.949; the normalized growth under setting [6] is 1.02. The normalized growth was 0.977 under setting [7]; 1.01 under setting [8]; 0.982 under setting [9]; 0.978 under setting [10]; 0.987 under setting [11]; 1.05 under setting [13]. For the same compound, the normalized growth was 0.998 under setting [14]; 1.09 under setting [15]; 1.04 under setting [16]; 1.01 under setting [17]; 0.992 under setting [18]; 0.963 under setting [19]. Also, the normalized growth is, setting by setting: (S. cerevisiae deletion strains, locus YMR307W, strain GAS1, stronger effect = lower value) 1.2; under setting [20], 0.981; under setting [21], 1.03; under setting [22], 1.01; under setting [23], 1.02; under setting [24], 0.965. The normalized growth under setting [25] was 1.02, the normalized growth under setting [26] was 1.04 and the normalized growth under setting [27] was 1.01.

The record behind these values is PubChem BioAssay AID1159580 (chemical genetic matrix, 2015).
